Compound activity as filed in PubChem BioAssay.
This is a sample that favours compounds with a hit; in the whole collection about 6.2% have one here.
KB-V1 MDR tox: KB-V1 MDR subline cytotoxicity. KB-V1 MDR cells viability, CellTiter-Glo, 72 h. Potency, µM (top dose mostly 46.1 µM), usual class: cytotoxic. 3.4% of 400,000 active. AID 1347076; also: % is scaled to controls: 0 for no effect and ±100 for the full control effect; nearly all actives have a fitted effect of over 60% in size
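Cells of the MDR subline KB-V1 are plated, dosed with compound at multiple concentrations, and incubated 72 h at 37 degrees C; CellTiter-Glo is then added and luminescence read after 10 min.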
ATXN2 expr inh: inhibitors of ATXN2 expression; HEK-293 ATXN2-luciferase reporter, luminescence, 24 h; Potency, µM (doses to about 57 µM), inactives show top-dose activity change, negative = inhibition, usual class: inhibitors; 0.72% of 360,000 active; also: % is scaled to controls: 0 for no effect and ±100 for the full control effect; nearly all actives have a fitted effect of over 55% in size
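ATXN2-luciferase reporter cells (luciferase flanked by upstream and downstream ATXN2 gene portions) were treated 24 h at 37 °C with compounds at up to 57 uM. SteadyGlo luminescence gave expression; GF-AFC fluorescence gave viability.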
KB-3-1 cytotox: KB-3-1 parental cell cytotoxicity | KB-3-1 viability, CellTiter-Glo ATP luminescence, 72 h | 1.4% of 400,000 active | Potency, µM (highest dose often 46.1 µM), usual class: cytotoxic | AID 1347075; also: % is scaled to controls: 0 for no effect and ±100 for the full control effect; nearly all actives have a fitted effect of over 60% in size
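Here the drug-naive KB-3-1 line serves as comparator for MDR sub-line selectivity; cells received compound titrations, 72 h at 37 °C, then CellTiter-Glo readout.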
HT1080-NT tox: kills 2HG-producing HT-1080-NT fibrosarcoma cells. HT-1080-NT fibrosarcoma viability, CellTiter-Glo ATP luminescence, 48 h. Potency, µM (doses to about 46.1 µM), for the others: at the top dose activity, negative = less viability, hits mostly cytotoxic. 1.6% of 360,000 active;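 also: NT is the 2HG producing partner of a matched IDH1 knockdown line; 0% = DMSO-treated cells and -100% = media-only wells without cells; nearly all actives have a fitted effect of over 55% in size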
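HT-1080-NT; 750 cells/well; 5% FBS RPMI; 48 h compound, 37 degrees C; CellTiter-Glo luminescence; curve fitting and curve-class assignment.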
HT1080 IDH1KD tx: HT-1080 IDH1 knockdown cell toxicity (counter line); HT-1080 IDH1 knockdown viability, ATP luminescence, 48 h; Potency, µM (titrated, usually from 46.1 µM), for the others: at the highest dose activity, negative = toxicity, most hits filed as cytotoxic; 2% of 360,000 active; AID 686971;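 also: 0% = DMSO wells and -100% = cell-free medium wells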
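CellTiter-Glo luminescence after 48 h compound exposure at 37 degrees C of IDH1-knockdown HT-1080 cells in 5% FBS RPMI. %Activity scaled between DMSO wells and cell-free media wells, with curves fitted and assigned curve classes.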
S2 tox: viability counter-screen for ATXN expression inhibitors | S2 cells (HEK-293 line with an ATXN2-luciferase reporter) viability, CellTiter-Fluor protease fluorescence, 24 h | Potency, µM (top dose mostly 56.7 µM), most hits filed as cytotoxic | 0.49% of 400,000 active; also: nearly all actives have a fitted effect of over 40% in size
* hit, by the source's call; i = inactive; ? = inconclusive; / = no result given. Calls follow the shape of the dose curve; as a rule, active = well fitted curve in the direction sought with a large enough effect; inconclusive = small, poorly fitted or top-dose-only effect, or another doubt; inactive = no such curve, though single readings can be large; an effect the other way counts as inactive or inconclusive. Potency is read from the fitted curve at half-maximal effect.

SMILES	KB-V1 MDR tox	ATXN2 expr inh	KB-3-1 cytotox	HT1080-NT tox	HT1080 IDH1KD tx	S2 tox
Cc1ccc(C(=O)Nc2cc3c(cc2Cl)OCCCO3)cc1	i	63.8%	i	4.9%	7.2%	i
CCOc1ccccc1/C=C(/NC(=O)c1ccccc1)C(=O)NC(C)c1ccccc1 (stereo unspecified)	?	6.2%	i	-1.0%	2.3%	i
Cc1ccc(S(=O)(=O)N2CCCN(C)c3nc4ccccc4nc32)cc1	16.4µM*	-17.3%	i	-10.0%	-19.0%	i
O=C(CNC(c1ccccc1)c1ccccc1)Nc1ccccc1-c1ccccc1	14.6µM*	?	?	-17.3%	-29.0%	i
Cc1cccc(-n2nnnc2SCC(=O)c2cc(C)n(CC3CCCO3)c2C)c1 (stereo unspecified)	?	53.8%	i	-17.9%	-4.1%	i
Cc1nn(-c2ccccc2)c(Cl)c1/C=N/NC(=O)OC(C)(C)C	13µM*	43.8%	i	-2.4%	-17.1%	i
O=C(NC(=S)N1CCN(c2ccc([N+](=O)[O-])cc2Cl)CC1)c1ccco1	20.6µM*	0.0%	i	5.2%	-0.3%	i
COc1ccccc1NC(=S)N(Cc1ccco1)Cc1cc2cccc(C)c2[nH]c1=O	?	-18.4%	i	-1.7%	-7.6%	i
COCCn1c(C)cc(C2=NNC(=Nc3ccc(Cl)cc3Cl)SC2)c1C	i	-5.8%	i	-0.7%	10.5%	i
Cc1cccc(N2CCN(C(=O)COc3ccc4c(c3)CCC4)CC2)c1C	20.6µM*	3.5%	?	0.2%	-4.1%	i
Clc1ccc(OCc2nc(-c3ccccn3)n[nH]2)cc1	4.61µM*	?	?	?	10µM*	?
CCOC(=O)c1sc(C)c2c1NC(C)(c1cccs1)NC2=O (stereo unspecified)	5.17µM*	2.8%	i	-27.8%	?	i
Cc1ccc2c(c1)C(=O)OC(C(=O)Nc1ncc(Cc3ccccc3Cl)s1)C2 (stereo unspecified)	i	-19.4%	i	/	/	i
Clc1ccc(-c2csc(-c3nc(-c4ccc(Br)s4)cs3)n2)cc1	i	-2.5%	?	/	/	i
CC(C)(C)c1ccccc1NC(=O)Nc1nc(C(N)Cc2ccc(F)cc2)cs1 (stereo unspecified)	i	-9.2%	i	?	?	i
O=C1C=Cc2cccc3ccc(O)c1c23	?	7.08µM*	?	?	?	i
Cc1noc(C)c1C(=O)N1CCN(c2ccccc2O)CC1	i	-14.6%	i	5.9%	14.3%	?
O=C(Nc1ccc(N2CCN(C(=O)c3cccs3)CC2)c(Cl)c1)c1ccco1	3.66µM*	-15.7%	?	-4.3%	?	i
Cc1cn2c(=O)cc(COc3ccccc3NC(=O)c3ccco3)nc2s1	i	-5.4%	i	/	/	i
CCC1CN(Cc2cccn2-c2ccccn2)Cc2cc(OC)ccc2O1 (stereo unspecified)	/	/	/	/	/	i
Cc1ccc(NC(=O)CSc2nc3ccccc3c(=O)n2CCCC(=O)NCCCN2CCOCC2)cc1C	i	-18.9%	i	16.4µM*	?	i
Cc1ccc(C(=O)NCCc2nnc3n2CCN(Cc2ccnc4ccccc24)CC3)c(C)c1	/	/	/	/	/	i
COCCNC(=O)CSc1nc2ccc(N3CCOCC3)cc2c(=O)n1CCc1ccccc1	i	2.8%	i	-9.9%	-7.9%	i
